Results: the supplement of paper PMC13380429
A number with no mark means an inactive call.

system: Vero E6 infected with SARS-CoV-2; experiment: SARS-CoV-2 infection rate relative to infected DMSO; higher = more infection, active = 60 or less; settings: 24 h

Structure (SMILES)	SARS-CoV-2 infection rate
O=C1Nc2ccccc2C2(CCN(CCc3ccc(C(F)(F)F)cc3)CC2)O1 (10 µM)	106%
O=c1sn(-c2cccc3ccccc23)c(=O)n1Cc1ccccc1 [tideglusib] (10 µM)	108%
Cc1ccc(C(=O)Nc2ccc(S(=O)(=O)O)c3cc(S(=O)(=O)O)cc(S(=O)(=O)O)c23)cc1NC(=O)c1cccc(NC(=O)Nc2cccc(C(=O)Nc3cc(C(=O)Nc4ccc(S(=O)(=O)O)c5cc(S(=O)(=O)O)cc(S(=O)(=O)O)c45)ccc3C)c2)c1 [suramin] (10 µM)	101%
CC(C)(C)c1ccc(S(=O)(=O)NCc2ccc(C(=O)Nc3cccnc3)cc2)cc1 (0.833333 µM)	107%
Clc1ccc(COC(Cn2ccnc2)c2ccc(Cl)cc2Cl)c(Cl)c1 (stereo not given) [miconazole] (10 µM)	118%
CCc1ccc(C(=O)C(C)CN2CCCCC2)cc1 (stereo not given) [eperisone] (10 µM)	80%
N=C(N)NCCC[C@@H](N)C(=O)N[C@@H](CCCNC(=N)N)C(=O)N1CCC[C@H]1C(=O)N1C[C@H](O)C[C@H]1C(=O)NCC(=O)N[C@@H](Cc1cccs1)C(=O)N[C@@H](CO)C(=O)N1Cc2ccccc2C[C@@H]1C(=O)N1[C@H](C(=O)N[C@@H](CCCNC(=N)N)C(=O)O)C[C@@H]2CCCC[C@@H]21 [icatibant-acetate] (10 µM)	102%
O=C(N/N=C/c1ccc(O)c(O)c1)c1cc2ccccc2cc1O [dynasore] (10 µM)	108%
C=CCN1CC[C@]23c4c5ccc(O)c4O[C@H]2/C(=N/NC(=O)c2ccccc2)CC[C@@]3(O)[C@H]1C5 [naloxone-benzoylhydrazone] (10 µM)	110%
CC(C(=O)O)c1cccc(C(=O)c2ccccc2)c1 (stereo not given) [ketoprofen] (10 µM)	102%
N[C@@H](C(=O)N[C@@H]1C(=O)N2C(C(=O)O)=C(Cl)CS[C@H]12)c1ccccc1 [cefaclor] (10 µM)	104%
CC(C)(O)C(=O)Nc1ccc([N+](=O)[O-])c(C(F)(F)F)c1 [2-hydroxyflutamide] (10 µM)	108%
Cc1ccccc1-n1c(Cn2ncc3c(N)ncnc32)nc2cccc(C)c2c1=O (10 µM)	45% (active)
CC1(C)O[C@H]2CC(=O)OC[C@]23[C@H]2CC[C@@]4(C)[C@H](c5ccoc5)OC(=O)[C@H]5O[C@]54[C@]2(C)C(=O)C[C@@H]13 [limonin] (10 µM)	103%
CCCCOc1ccc(C(=O)CCN2CCCCC2)cc1 [dyclonine] (10 µM)	91.5%
Cc1oc(=O)oc1CN1CCN(c2cc3c(cc2F)c(=O)c(C(=O)O)c2n3C(C)S2)CC1 (stereo not given) [prulifloxacin] (10 µM)	97%
CCCC(=O)O[C@]1(C(=O)CO)CC[C@H]2[C@@H]3CCC4=CC(=O)CC[C@]4(C)[C@H]3[C@@H](O)C[C@@]21C [hydrocortisone-butyrate] (10 µM)	102%
Cc1c(F)cc(C(=O)NC2CC2)cc1-c1ccc(C(=O)NCC(C)(C)C)cn1 [losmapimod] (10 µM)	98.5%
CC(C)OC(=O)CNC(=O)[C@H](CS)NC(=O)CC[C@H](N)C(=O)O [glutathione-monoisopropyl-ester] (10 µM)	101%
CNCCC=C1c2ccccc2CCc2ccccc21 [nortriptyline] (0.833333 µM)	110%

Structure (SMILES)	SARS-CoV-2 infection rate
Fc1ccc(-c2nc3n(c2-c2ccncc2)CCS3)cc1 (10 µM)	94%
CCCCOc1ccc(-c2cncc(C(=O)NCc3cccnc3N3CCOCC3)c2)cc1Cl (10 µM)	108%
Cc1ccccc1NC(=N)Nc1ccccc1C [ditolylguanidine] (10 µM)	117%
CC(C)=CCC/C(C)=C/CC/C(C)=C/CCC(=O)OC/C=C(\C)CCC=C(C)C [geranyl-farnesylacetate] (10 µM)	99%
Cc1ccccc1C(C(=O)NC1CCCCC1)N(C(=O)Cn1ccnc1C)c1cccc(F)c1 (stereo not given) (10 µM)	108%
O=C(Nc1ccc(CN2CCOCC2)cc1)c1ccc(-c2cccc(Cl)c2)o1 (10 µM)	110%
Oc1ccc(Cl)c2cccnc12 [cloxyquin] (10 µM)	109%
CC(C)(CC(=O)N1CCCC1)NCC(=O)N1C[C@@H](F)C[C@H]1C#N (10 µM)	102%
CC(=O)Nc1ccc(OC(C)=O)cc1 [diacetamate] (10 µM)	99.5%
CNc1ncnc2c1ncn2[C@@H]1O[C@H](CO)[C@@H](O)[C@H]1O [N6-methyladenosine] (10 µM)	100%
c1ccc2c(c1)CN1CCCC1=N2 [desoxypeganine] (10 µM)	94.5%
c1ccc2c(c1)CCCC2C1=NCCN1 (stereo not given) [tetrahydrozoline] (0.833333 µM)	103%
Cn1c(=O)cc(N2CCC[C@@H](N)C2)n(Cc2cc(F)ccc2C#N)c1=O [trelagliptin] (10 µM)	99%
O=C(c1ccc(OCCCc2c[nH]cn2)cc1)C1CC1 [ciproxifan] (10 µM)	95.5%
N[C@@H]1c2cccnc2[C@H](OC(=O)N2CCC(n3c(=O)[nH]c4ncccc43)CC2)CC[C@H]1c1cccc(F)c1F [rimegepant] (10 µM)	96.5%
Cc1ccc(NC(=O)c2ccc(CN3CCN(C)CC3)cc2)cc1Nc1nccc(-c2cccnc2)n1 [imatinib] (10 µM)	37% (active)
COc1cc(/C=C/C(=O)CC(=O)/C=C/c2ccc(O)c(OC)c2)ccc1O [curcumin] (10 µM)	61.5%
N[C@H]1C[C@@H]1c1ccccc1 (racemic) [tranylcypromine] (10 µM)	114%
O=C(O)CCCCCCNC1c2ccccc2CCc2ccccc21 [amineptine] (10 µM)	105%
CC(C)(NS(=O)(=O)c1ccc(Oc2ccc(F)cc2)cc1)C(=O)NO (10 µM)	99%
